# Most compounds without a hit are left out; they make up all but 7.5% or so of the library.
# VP16 counter = VP16 counterscreen qHTS for inhibitors of ROR gamma transcriptional activity; Drosophila S2 Gal4-VP16 UAS-luciferase, luminescence, 20 h; Potency, µM (doses to about 53.6 µM), for inactives: at the highest dose activity, negative = inhibition, usual class: inhibitors; 3.5% of 310,000 active;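 also: Gal4-VP16 expression switched on by copper sulfate through the metallothionein promoter; potency is read from the fitted curve at half-maximal effect; nearly all actives have a fitted effect of over 50% in size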
# ELG1 DNA repair = qHTS screen for small molecules that inhibit ELG1-dependent DNA repair in human embryonic kidney (HEK293T) cells expressing luciferase-tagged ELG1. AID 504467, 2011. 2.3% of 330,000 active. Potency, µM (highest dose often 46.1 µM), without a hit: at the top dose activity change, negative = inhibition, usual class: inhibitors. HEK293T ELG1-luciferase reporter, luminescence, 16 h; DNA damage induced by 5-fluorouridine; also: potency is read from the fitted curve at half-maximal effect; nearly all actives have a fitted effect of over 55% in size
#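 Quantitative HTS, concentration-response format. 2,000 cells/well co-treated with 5-fluorouridine and compound, 16 hr in 5% CO2 at 37 °C; ONE-Glo luminescence read after 30 min.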
# RORg inh = qHTS for inhibitors of ROR gamma transcriptional activity; AID 2551, 2010; Drosophila S2 Gal4-RORgamma UAS-luciferase reporter, 20 h; 5.4% of 310,000 active; Potency, µM (top dose mostly 53.6 µM), without a hit: at the top dose activity change, negative = inhibition, usual class: inhibitors; also: potency is read from the fitted curve at half-maximal effect; nearly all actives have a fitted effect of over 60% in size
# Target sequence (P51450 whole entry, looked up, the tested form may be a part): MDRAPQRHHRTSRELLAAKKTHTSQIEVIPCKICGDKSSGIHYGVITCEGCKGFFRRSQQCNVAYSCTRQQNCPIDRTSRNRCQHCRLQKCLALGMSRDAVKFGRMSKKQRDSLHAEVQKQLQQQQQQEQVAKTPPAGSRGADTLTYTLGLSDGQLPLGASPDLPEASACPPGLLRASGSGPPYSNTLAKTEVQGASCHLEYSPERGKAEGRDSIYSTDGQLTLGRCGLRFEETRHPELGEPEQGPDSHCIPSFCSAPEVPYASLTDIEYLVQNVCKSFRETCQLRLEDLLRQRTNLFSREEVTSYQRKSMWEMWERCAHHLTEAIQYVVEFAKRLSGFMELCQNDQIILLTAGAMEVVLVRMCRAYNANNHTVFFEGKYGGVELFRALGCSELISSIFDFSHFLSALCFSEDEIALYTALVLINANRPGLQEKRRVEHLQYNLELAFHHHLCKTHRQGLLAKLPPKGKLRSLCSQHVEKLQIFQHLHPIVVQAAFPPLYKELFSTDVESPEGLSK
#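 ROR gamma transcriptional activity was tracked as Gal4-UAS luciferase output in stably transfected Drosophila Schneider cells, with compound added 1 hr before 700 uM copper sulfate induction and a 20 hr ambient-temperature incubation.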
# B2AR arrestin = qHTS assay of beta-arrestin-biased ligands of beta2-adrenergic receptor | 0.02% of 330,000 active | Potency, µM (series often up to 46.1 µM), for the others: at the top dose activation, most hits filed as activators | beta-arrestin recruitment to beta2AR, cell-based reporter | Beta-2 adrenergic receptor (Homo sapiens), P07550;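 also: potency is read from the fitted curve at half-maximal effect; 0% = DMSO controls and full agonism = EC100 isoproterenol or metaproterenol; nearly all actives have a fitted effect of over 65% in size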
# TSHR antagonist = Antagonists of the Thyroid Stimulating Hormone Receptor: HTS campaign | Thyrotropin receptor (Homo sapiens), P16473 | TSHR-expressing cells, TSH-stimulated cAMP HTRF, 2 h; stronger effect = lower value | activity change, negative = inhibition, % at 11.5 µM | 0.2% of 330,000 active | AID 504810, 2011;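 active = activity change below a set negative limit, meaning inhibition stronger than a set level, cut at about -70% in these data; inconclusive = activity change between two set negative limits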
#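 Freshly harvested TSHR cells receive pin-tooled compound, then EC80 TSH at 4nM final. After 2 hours at 37 deg C, antibody in lysis buffer and cAMP-d2 are added; 30 minutes at ambient temperature precede the HTRF read.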
# * marks the source's active call; other numbers are inactive results; ? = inconclusive; / = no result given; [ ] = another dose, or the depositor's remark. Unless noted, calls follow the shape of the dose curve; as a rule, active = well fitted curve in the direction sought with a large enough effect; inconclusive = small, poorly fitted or top-dose-only effect, or another doubt; inactive = no such curve, though single readings can be large; an effect the other way counts as inactive or inconclusive. Unless noted, % is scaled to controls: 0 for no effect and ±100 for the full control effect.
SMILES,VP16 counter,ELG1 DNA repair,RORg inh,B2AR arrestin,TSHR antagonist
O=C(c1cc(-c2ccc(Br)cc2)on1)N1CCOCC1,?,?,10µM*,-0.1%,-10.1
O=C(CCc1ccccc1)NNC(=S)Nc1ccc(F)cc1,?,-6.9%,3.55µM*,-0.3%,-2.9
CC(=O)Nc1cccc(/C(C)=N/NC(N)=S)c1,10.8%,-1.2%,?,0.2%,-5.0
O=C(C1CCN(c2nnc(-n3cccc3)s2)CC1)N1CCN(Cc2ccc3c(c2)OCO3)CC1,-2.8%,?,1.2%,0.2%,-0.9
CNC(=O)CCc1nc(-c2ccc(C(C)(C)C)cc2)no1,7.08µM*,?,0.316µM*,-0.3%,5.1
O=C(COc1ccccc1Br)Nc1ccc(S(=O)(=O)N2CCCC2)cc1,/,?,/,-0.9%,-23.7
CC(C)C[C@H](NC(=O)[C@H](CC(C)C)NC(=O)[C@H](Cc1ccccc1)NC(=O)[C@@H](N)CO)C(=O)N[C@@H](CCCNC(=N)N)C(=O)N[C@@H](CC(N)=O)C(=O)N1CCC[C@H]1C(=O)N[C@@H](CC(N)=O)C(=O)N[C@@H](CC(=O)O)C(=O)N[C@@H](CCCCN)C(=O)N[C@@H](Cc1ccc(O)cc1)C(=O)N[C@@H](CCC(=O)O)C(=O)N1CCC[C@H]1C(=O)N[C@@H](Cc1ccccc1)C(=O)O,-3.7%,/,12.9%,/,/
COc1ccc(-c2noc(CCC(=O)NC3CCCCCC3)n2)cc1,-5.9%,-0.2%,25.0%,0.0%,3.1
CN(CC(=O)Nc1ccc(F)c(F)c1F)C(=O)c1cc(-c2ccncc2)nc2ccccc12,/,23.1µM*,/,-1.0%,-1.9
Cn1nc([N+](=O)[O-])c(C(C#N)c2ccccn2)c(Cl)c1=O (stereo not given),?,-17.7%,10µM*,3.0%,8.7
COC(=O)c1ccccc1NC(=S)NC(=O)c1ccccc1,?,18.2%,1µM*,-0.2%,-2.9
CC(C)(C)c1cc(-c2n[nH]c(=S)n2-c2ccc(Cl)cc2)n[nH]1,-17.0%,6.4%,7.08µM*,-0.1%,-5.1
O=C(N/N=C/c1ccc[nH]1)c1cccc([N+](=O)[O-])c1,10µM*,2.5%,7.94µM*,-0.8%,-1.1
Cn1cccc1CNC(=S)Nc1cc(F)cc(F)c1,-13.3%,0.0%,3.0%,-0.3%,13.9
Cc1ccc2ccc(C(Nc3ccccn3)c3ccccc3)c(O)c2n1 (stereo not given),4.47µM*,-15.4%,5.01µM*,0.3%,0.8
Nc1nc(-c2ccccc2)cn1N,7.08µM*,?,3.16µM*,0.3%,11.2
C=CCn1c(COc2ccccc2)nnc1SCC(=O)N/N=C/c1ccc(C)cc1,-0.1%,0.1%,0.1%,-0.1%,5.8
CCOC(=O)N1CCN(c2ncnc3c2[nH]c2ccc(F)cc23)CC1,7.08µM*,11.6µM*,?,0.3%,-27.3
O=c1[nH]c(Nc2nc3ccccc3o2)nc2c1CCCC2,10µM*,?,3.98µM*,-1.1%,5.7
Cc1ccc(-c2n[nH]c(=S)n2Cc2ccccc2)cc1,6.31µM*,3.8%,2.82µM*,-0.3%,-15.9
CC[C@H](C)[C@H](NC(=O)[C@H](Cc1ccc(O)cc1)NC(=O)[C@@H](NC(=O)[C@@H](N)CCCN=C(N)N)C(C)C)C(=O)N[C@@H](Cc1cnc[nH]1)C(=O)N1CCC[C@H]1C(=O)N[C@@H](Cc1ccccc1)C(=O)O,-5.3%,/,1.6%,/,/
COc1ccc(C(=S)N2CCOCC2)cc1OC(=O)c1ccc([N+](=O)[O-])cc1,5.8%,7.2%,0.5%,0.2%,-0.8
CCc1nnc(NC(=O)C(NC(=O)c2ccccc2Cl)C(C)C)s1 (stereo not given),2.0%,5.4%,-7.4%,0.6%,0.1
CC=C(Cl)Cl,8.6%,/,20.3%,/,/
CCOc1ccccc1NC(=S)NCCc1ccccc1,5.01µM*,-29.0%,1.26µM*,-0.6%,10.4
SMILES,VP16 counter,ELG1 DNA repair,RORg inh,B2AR arrestin,TSHR antagonist
COC(=O)C1=C(C)NC(C)=C(C(=O)OCC2CCCO2)C1c1ccc(Cl)c([N+](=O)[O-])c1 (stereo not given),6.0%,10.3µM*,31.0%,-0.2%,66.3
FC(F)(F)c1cc(NC(=S)Nc2ccc3ccccc3c2)cc(C(F)(F)F)c1,14.1µM*,/,?,/,/
S=C(NCCCCc1ccccc1)NCc1ccccc1,?,14.5%,15.8µM*,-0.2%,-4.8
O=C(Nc1cnn(Cc2ccc(Cl)cc2)c1)c1ccc([N+](=O)[O-])cc1,2.3%,20.6µM*,?,-0.5%,-19.4
O=C1N=C2SCCN2C(=O)C1Cc1ccc(Cl)cc1 (stereo not given),4.3%,/,7.7%,/,/
CC(C)NC(=O)N1CCCC2(CCN(C(=O)c3cccc(F)c3)CC2)C1,-6.9%,/,10.1%,/,/
Cc1cccc(C(=O)Nc2nnc(-c3ccc(C(C)(C)C)cc3)s2)c1,4.3%,8.0%,14.1µM*,0.4%,4.0
COc1cccc(-c2cc(C(=O)Nc3c(C)nn(Cc4ccccc4)c3C)no2)c1,?,20.6µM*,6.7%,-0.1%,1.2
COc1ccc(CCNC(=O)c2cc(-c3ccncc3)nc3c(Cl)cccc23)cc1OC,-2.5%,?,13.2%,0.0%,-4.9
COc1ccc(-n2c(=S)[nH]c3cc(C(=O)NCc4ccccc4OC)ccc3c2=O)c(OC)c1,14.1µM*,-31.1%,14.1µM*,-1.5%,-9.2
Cc1csc(NC(=O)NCC2CCCC(CNC(=O)Nc3nc(C)cs3)C2)n1 (stereo not given),0.2%,?,29.3%,2.6%,-5.3
CCC(=O)OC1C(N(C)C)CC(C)O[C@H]1O[C@H]1[C@H](C)[C@@H](O[C@H]2CC(OC)[C@@H](O)C(C)O2)[C@H](C)C(=O)O[C@@H](CC)[C@](C)(O)[C@@H](O)[C@H](C)C(=O)[C@@H](C)C[C@]1(C)O (stereo not given in full),-10.8%,/,7.9%,/,/
COc1cc(/C=C/C(=O)c2ccc([N+](=O)[O-])o2)ccc1O,/,?,/,-0.1%,?
O=C(CSc1nnc(-c2ccncc2)n1Cc1ccco1)OC1CCCCC1,?,4.3%,10µM*,-0.5%,7.3
Nc1nc2sc3c(c2cc1C(=O)NCC(=O)O)CCCC3,?,-28.3%,10µM*,0.1%,-2.5
CC(=O)Nc1ccc(S(=O)(=O)N2CCN=C2SCc2ccc(F)cc2)cc1,?,2.91µM*,35.3%,-0.5%,44.7
O=c1oc2ccc(Cl)cc2nc1/C=C(\O)c1cccs1,11.2µM*,?,8.91µM*,-0.2%,-24.1
Cc1cc(O)cc(O)c1C(=O)OC1(C)C(=O)C=C2C=C(/C=C/C(=O)O)OC=C2C1=O (stereo not given),-10.1%,/,-5.2%,/,/
C/C(=N\Nc1ccc(F)cc1F)c1ccc(Br)s1,7.5%,?,39.3%,0.0%,16.4
COc1ccc(NC(=O)CCC(=O)N2CCOCC2)c([N+](=O)[O-])c1,-13.3%,1.7%,-14.7%,-0.9%,-0.9

# From PubChem BioAssay
